Records with an inconclusive call do not appear. Where a call stands in place of a potency, no number is given. Calls of active or inactive are those of the source. Calls come from the whole dose curve; as a rule, active = well fitted curve in the direction sought with a large enough effect; inconclusive = small, poorly fitted or top-dose-only effect, or another doubt; inactive = no such curve, though single readings can be large; an effect the other way counts as inactive or inconclusive.
Assay: Confirmatory screen NINDS Rhodamine qHTS for Zika virus inhibitors (AID 1347161); note: nearly all actives have a fitted effect of over 60% in size; note: potency is the fitted concentration of half-maximal effect
Conditions: purified enzyme assay, Rhodamine110 substrate fluorescence, 15 min; series mostly up to 64.7 µM
How it was run: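 Each compound, titrated, sat 15 min with 25 nM linked protease before 1.5 microM Rhodamine110 substrate went in. Fluorescence gain over the next 15 min, in pH 8.0 Tris with Tween 20, gave Hill-fitted curves.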

**Q.** Which Potency does the source give for COc1ccccc1Oc1c(NS(=O)(=O)c2ccc(C(C)(C)C)cc2)nc(-c2ncccn2)nc1OCCO here?
**A.** The Potency was “inactive”.

**Q.** With O=C(O)Cn1c(C(=O)Nc2nc(-c3ccccc3Cl)cs2)cc2ccccc21 as the molecule, how does the Potency read?
**A.** Its Potency is 3.93 µM (active).

**Q.** Which Potency does the source give for CN1C[C@@H]2C[C@H]1CN2c1cc2c(cc1F)c(=O)c(C(=O)O)cn2C1CC1 here?
**A.** Its Potency is “inactive”.

**Q.** Which Potency does the source give for O=C(O)[C@@H]1[C@H]2C[C@H]3c4[nH]c5ccccc5c4CCN3C[C@@H]2CC[C@@H]1O here?
**A.** Its Potency is 12.4 µM (active).

Assay: Vero cells viability qHTS for Zika virus inhibitors (AID 1347167)
Conditions: cytotoxicity counter-screen (Zika); series mostly up to 45.9 µM
How it was run: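 Luminescent ATP readout (CellTiter Glo) after 30 min at 37 degrees C gives viability; cells in DMEM + 4% FBS were treated 24 to 48 hours with compound, following overnight attachment.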

**Q.** With O=C(O)Cn1c(C(=O)Nc2nc(-c3ccccc3Cl)cs2)cc2ccccc21 as the molecule, how does the outcome read?
**A.** The outcome was “inactive”.

**Q.** For CN1C[C@@H]2C[C@H]1CN2c1cc2c(cc1F)c(=O)c(C(=O)O)cn2C1CC1, which outcome is on record?
**A.** The outcome was “inactive”.

**Q.** Which outcome does the source give for O=C(O)[C@@H]1[C@H]2C[C@H]3c4[nH]c5ccccc5c4CCN3C[C@@H]2CC[C@@H]1O here?
**A.** The outcome was “inactive”.

— PubChem BioAssay (NCATS)
